The text below walks through data of PubChem BioAssay AID1745846 (National Center for Advancing Translational Sciences (NCATS), 2022).

Screen size: about 1,400 compounds; about 30 (2%) were called active. Not shown: some 15% with an inconclusive outcome. Calls follow the shape of the dose curve; as a rule, active = well fitted inhibition curve with a large enough effect; inconclusive = small, poorly fitted or top-dose-only effect; inactive = flat fitted curve, though single readings scatter. What follows is part of a selection rich in actives, with near analogues and random picks from the rest.
% is scaled to controls: 0 for no effect and ±100 for the full control effect; potency is read from the fitted curve at half-maximal effect.

The nature of this assay: Firefly Luciferase Counterscreen for Inhibitors of ATXN expression. To be noted: luminescence; series mostly up to 57.5 µM; activity change, negative = inhibition: at the top concentration. From the text: University of Utah School of Medicine, Salt Lake City, Utah
Spinocerebellar ataxia type 2 (SCA2) is a multisystem neurodegenerative disease caused by a dominantly acting mutation leading to expansion of a polyQ domain in the ataxin-2 protein (ATXN2). SCA2 patients develop progressive ataxia and later lose function in other neuronal systems. Prominent parkinsonian signs develop in some patients. Like many neurodegenerative disorders, no symptomatic or disease-modifying treatments are known.
The primary objective of the proposed research is to identify compounds inhibiting ATXN2 expression and to test them for efficacy in SCA2 mouse models. We have developed a cell-based assay paired with an in vivo mouse model using identical luciferase expression constructs. This approach takes advantage of an ATXN2-luciferase transgene, with the luciferase gene flanked by the upstream and downstream portions of the ATXN2 gene. Here we describe a 5-7 dose quantitative high thoroughput screen (qHTS) for compounds lowering ATXN2 expression. We screened the NIH Molecular Libraries Small Molecule Repository (MLSMR) and NCGC's mechanistically annotated (MIPE) and drug repurposing (NPC) collections of compounds for lowering expression of an ATXN2-luciferase reporter in HEK-293 cells. The assay is a multiplexed cell viability assay to ensure target reduction in the absence of cytotoxicity. Secondary qHTS assays included a CMV-luciferase reporter expressed in HEK-293 cells as well as a biochemical assay using recombinant luciferase to detect inhibitors of the reporter enzyme. Compounds that inhibit ATXN2 expression but is not cytotoxic were selected for confirmatory and secondary screens.
PROTOCOL TABLE (as described by Inglese J, Shamu CE and Guy RK. 2007)
SEQUENCE No. (e.g., 1, 2, 3, etc.); […] (e.g., Cells, Incubation, Reagent, etc.); VALUE; DESCRIPTION.
2; Compounds; 23 nL; Kalypsis pintool (Wako USA) equipped with a 1536-well pin head.
3; Enzyme; 1 uL; recombinant firefly luciferase (prepared in 50 mM Tris HCl pH7.5, 10 mM MgCl2, 0.05% BSA, 0.01% Tween20) at final concentration of 10 nM. Wells containing buffer only were used as control (set as 100% inhibition when normalizing data).
4; Incubation; 10 min; room temperature.
5; Detection; Luminescence; Viewlux plate reader (PerkinElmer).
NOTES (numbers refer to Sequence numbers above)
1. Luciferase substrate is added to 1536 well, Greiner white assay plate. Evaporation was prevented by covering assay plates with metal lids containing holes to allow gas diffusion.
2. Compounds were added in a dose response manner with the final concentrations of 57, 11.4, 2.28, 0.46, 0.091, 0.018, 0.0037 uM. Vehicle-only plates, with DMSO being pin-transferred to columns 5-48, were inserted uniformly at the beginning and the end of each library to monitor and record any shifts in assay performance.
3. Recombinant firefly luciferase (10 nM final concentration) is added to the assay plate.
5. End-point luminescence is then measured on the Viewlux (PerkinElmer) imager equipped with a clear emission filter using a 2 sec exposure.
Inglese J, Shamu CE and Guy RK, Reporting data from high throughput screening of small molecule libraries, Nature Chemical Biology, 2007, 3(8): 438-441. doi.org/10.1038/nchembio0807-438.
On to `CNC(=O)c1sc(N2N=C3/C(=C/c4ccccc4)CCCC3C2c2ccccc2)nc1C` (stereo not given), for which the “activity change, negative = inhibition” value is -2.34% (inactive).
Turning to `Clc1ccc2c(NCc3ccccc3)ccnc2c1`, the “activity change, negative = inhibition” value is -5.63% (inactive).
Same read-out and setting: for `CCc1nn2cc(C(=O)c3cc(Cl)ccc3O)cnc2c1-c1ccc(F)cc1` the value was -7.19% (inactive).
As to `COc1cc(/C=N\NC(=O)CC#N)ccc1OC/C=C/c1ccccc1`, the “activity change, negative = inhibition” value was -3.57% (inactive).
On the same count and under the same terms, for `CCCCn1c(=N)n(CCOc2ccc(C)cc2)c2ccccc21` the value was 2.78% (inactive).
`CC(=O)NC(c1ccccc1)c1cc(Cl)c2cccnc2c1O` (stereo not given): the “activity change, negative = inhibition” value is -12.7% (inactive).
`Cc1c(C(=O)N2c3ccccc3Sc3ccccc32)cccc1[N+](=O)[O-]`: the “activity change, negative = inhibition” value is -0.615% (inactive).
As to `CCC1=C(CC2NCCc3ccccc32)CC2c3cc(OC)c(OC)cc3CCN2C1` (stereo not given), the “activity change, negative = inhibition” value is -1.08% (inactive).
Take `NS(=O)(=O)c1ccc(CCNc2ncnc3c2c(-c2ccccc2)cn3-c2ccc(F)cc2)cc1`: the “activity change, negative = inhibition” value was -1.88% (inactive).
`Cc1ccc(-c2cn(-c3ccc(OC(F)F)cc3)c3[n+]2CCCCC3)cc1`: the “activity change, negative = inhibition” value is -0.299% (inactive).
The same measure, in the same setting: the same measure for `COc1cccc(CNc2nc(NCc3ccccc3)nc3ccsc23)c1`: -12.5% (inactive).
In the case of `CN1CCN(c2cc(-c3cc(O)c4ncccc4c3)ccn2)CC1`, the “activity change, negative = inhibition” value was -1.23% (inactive).
The same measure, in the same setting: the same measure for `COC(=O)c1cc(NC(=O)c2cc(-c3ccc(C(F)(F)F)cc3)oc2C(F)(F)F)ccc1N1CCOCC1`: -5.33% (inactive).
Regarding `C=CCc1cccc(/C=N/NC(=O)C[n+]2ccccc2)c1O`, the “activity change, negative = inhibition” value was 49.8% (inactive).
Still for that read-out and setting: the same measure for `Cc1nc2c(OCc3ccc(C(F)(F)F)cc3)cccn2c1N(C)C(=O)CCC1CCCC1`: -4.05% (inactive).
Still for that read-out and setting: for `CC(C)CC(N)c1csc(Nc2ccc(C(=O)N(C)Cc3ccccc3)cn2)n1` (stereo not given) the value was 4.85% (inactive).
Same read-out and setting: the same measure for `COc1ccc(C(NC(C)=O)c2cc(Cl)c3cccnc3c2O)cc1OC` (stereo not given): -18.1% (inactive); for `O=C(COc1nsnc1N1CCOCC1)N/N=C/c1ccccc1O`: -13.4% (inactive).
Take `COC1CC(C)C(OC)c2cc(O)cc(c2O)NC(=O)C(C)=CC=CC(C)C(OC(N)=O)C(C)=CC(C)C1OC` (stereo not given): the “activity change, negative = inhibition” value is -11.5% (inactive).
The same measure, in the same setting: for `Cc1nc2ccccc2n1/N=C/c1ccc([N+](=O)[O-])o1` the value was -2.11% (inactive).
As to `Cc1cc(C(=O)CN2C(=O)c3ccccc3S2(=O)=O)c(C)n1CC1CCCO1` (stereo not given), the Potency was 6.31 µM (active).
Turning to `COC(=O)c1c(NC(=O)c2ccc([N+](=O)[O-])o2)sc2c1CCN(C(C)C)C2`, the “activity change, negative = inhibition” value was 0.611% (inactive).
In the case of `CCc1sc(C(=O)Nc2nc(-c3ccccn3)cs2)cc1C`, the Potency was 6.31 µM (active).
In the case of `Cn1c(CO)cnc1SCC(=O)c1ccc(Br)cc1`, the “activity change, negative = inhibition” value was -8.93% (inactive).
With `COc1ccc(/C=C2\SC(=S)N(CCCC(=O)Nc3ccccn3)C2=O)cc1OC`, the “activity change, negative = inhibition” value was -8.48% (inactive).
Turning to `N=c1n(CCN2CCCCC2)c2ccccc2n1CC(O)c1ccc(Cl)c(Cl)c1` (stereo not given), the “activity change, negative = inhibition” value is 1.6% (inactive).
As for `C[C@@H]1CN([C@H](C)CO)S(=O)(=O)c2ccc(-c3ccc(C#N)cc3)cc2O[C@H]1CN(C)C(=O)Nc1cc(F)ccc1F`, the “activity change, negative = inhibition” value is 4.48% (inactive).
On to `CCCC(=O)N1CCCC(c2cc(C(=O)Nc3ccccc3)no2)C1` (stereo not given), for which the Potency was 1.41 µM (active).
Consider `CC(=NNc1nc2ccccc2o1)c1ncccn1`, for which the Potency was 14.1 µM (active).
Consider `O=S(=O)(c1ccc(F)cc1)c1snnc1-c1ccccc1`, for which the “activity change, negative = inhibition” value is 1.44% (inactive).
Still for that read-out and setting: for `O=[N+]([O-])c1cc(Cl)c(O)c2ncccc12` the value was -17.6% (inactive).
`COc1ccc(Cc2[nH]n3c(=O)cc(C(C)C)nc3c2-c2ccccc2)cc1`: the “activity change, negative = inhibition” value was -12.5% (inactive).
On the same count and under the same terms, the same measure for `N#Cc1nc(Cc2cccc3ccccc23)oc1NCc1ccc(F)cc1`: -1.45% (inactive).
On the same count and under the same terms, for `CC(=O)Oc1ccc(N(C(C)=O)S(=O)(=O)c2ccc(C)cc2C)c2ccccc12` the value was -6.82% (inactive).
`Cc1ccc(NC(=O)CN2C(=O)c3ccccc3S2(=O)=O)cc1C`: the “activity change, negative = inhibition” value is -22.2% (inactive).
Still for that read-out and setting: for `Cc1cc(C(=O)N/N=C/c2ccc([N+](=O)[O-])s2)n[nH]1` the value was -6.06% (inactive).
Consider `CCn1c(C)cc(C(=O)COC(=O)c2ccccc2[N+](=O)[O-])c1C`, for which the Potency was 0.0178 µM (active).
`CCCCOc1ccc(C(=O)NNC(=S)NC(=O)CC)cc1`: the “activity change, negative = inhibition” value was -3.45% (inactive).
In the case of `CC(OC(=O)c1cc(Br)ccc1O)C(=O)Nc1ccc(S(=O)(=O)N2CCCC2)cc1` (stereo not given), the “activity change, negative = inhibition” value was -2.03% (inactive).
The same measure, in the same setting: the same measure for `Cc1ccc(C(NC(=O)C2CCN(Cc3ccc(Cl)c(Cl)c3)CC2)c2ccccn2)cc1` (stereo not given): -2.96% (inactive).
Take `O=C(Nc1ccc(OC(F)(F)F)cc1)N1CCN(c2ccnc3cc(Cl)ccc23)CC1`: the “activity change, negative = inhibition” value was 2.31% (inactive).
In the case of `O=C(Nc1nc(-c2ccccc2)cs1)c1ccccc1NS(=O)(=O)c1ccc(F)cc1`, the Potency is 28.2 µM (active).
`Cc1cc(C(=O)N/N=C/c2cc(Br)cc(Br)c2OC(=O)c2cccc(F)c2)n[nH]1`: the “activity change, negative = inhibition” value was -1.31% (inactive).
Turning to `COC(=O)c1sc(NC(=O)c2ccc(OC)cc2OC)nc1C`, the Potency is 0.1 µM (active).
Take `O=C(CN1C(=O)c2ccccc2S1(=O)=O)c1ccc(Cl)cc1Cl`: the Potency is 0.562 µM (active).
As to `COc1ccccc1Cc1c(-c2ccco2)nc2c(C)cc(Br)cn12`, the Potency was 15.8 µM (active).
For `CCn1c2ccccc2c2cc(/C=N/NC(=O)c3ccccc3)ccc21`, the “activity change, negative = inhibition” value was -10% (inactive).
Same read-out and setting: the same measure for `CC(=O)Nc1cccc(-c2ccnc3c2CC(C)(C(=O)Nc2ccc(Cl)c(C(F)(F)F)c2)O3)c1` (stereo not given): -1.06% (inactive).
`CC(=O)Nc1cccc(-c2ccnc3c2CC(C)(C(=O)Nc2cccc(Oc4ccccc4)c2)O3)c1` (stereo not given): the “activity change, negative = inhibition” value is -1.45% (inactive).
The same measure, in the same setting: the same measure for `Cn1c(=O)c2c(nc(CN3CCN(Cc4ccccc4)CC3)n2Cc2ccc(Cl)cc2)n(C)c1=O`: 0.959% (inactive).
